# In the library only some 4.5% were active in any assay of this set; here they are far more common.
# hcDAF-12 act = H. contortus DAF-12 nuclear receptor activators, primary screen, cell-based, luminescence, HEK293, lit1-tk-luc reporter | activation, % at 6.8 µM | hit rate 1.4% among 370,000 | HEK293 hcDAF-12 lit1-tk-luc reporter; 0% DMSO, 100% Δ7-dafachronic acid;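 active means activation above the mean of all tested compounds plus 3 SD, cut at about 5.5% in these data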;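 further: 100% = response to 3 µM Δ7-dafachronic acid high control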
# hgDAF-12 ag = H. glycines DAF-12 receptor agonists, primary screen, cell-based, luminescence, HEK293, GAL4 fusion, UAS-luciferase; Nuclear hormone receptor DAF-12 (Heterodera glycines), GAL4 fusion; HEK293 GAL4-hgDAF12 UAS-luciferase reporter, agonist luminescence; normalized to butyrate control; activation, % at 6.8 µM; hit rate 1.8% among 370,000;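 active means activation above a cutoff set at the mean of all screened compounds plus 3 SD, cut at about 10% in these data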;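 further: 0% = DMSO wells and 100% = sodium butyrate wells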
# DAX1 inh-1 = DAX1 (NR0B1) inhibitors, primary screen, cell-based, HEK293, Gal4-DAX1, luciferase luminescence | Nuclear receptor subfamily 0 group B member 1 (Homo sapiens), P51843 | HEK293 Gal4-DAX1 luciferase reporter | inhibition, % at 6.75 µM | hit rate 0.99% among 340,000 | AID 504766, 2011;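 active means inhibition above the mean over all tested compounds plus 3 SD, cut at about 4.2% in these data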;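 further: 0% = DAX1-transfected cells with DMSO and 100% = empty-vector control cells with DMSO; inhibition shows as a rise in luminescence from relieved DAX1 repression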
# Target sequence (P51843 207-470 limits assumed): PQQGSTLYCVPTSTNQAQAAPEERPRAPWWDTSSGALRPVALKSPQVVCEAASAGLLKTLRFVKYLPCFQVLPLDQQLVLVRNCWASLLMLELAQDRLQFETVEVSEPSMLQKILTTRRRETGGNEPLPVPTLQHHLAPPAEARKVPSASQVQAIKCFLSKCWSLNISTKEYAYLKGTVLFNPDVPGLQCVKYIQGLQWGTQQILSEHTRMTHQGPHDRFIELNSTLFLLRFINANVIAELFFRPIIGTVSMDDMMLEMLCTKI
# ssDAF12 agonist = S. stercoralis DAF-12 nuclear receptor activators, primary screen, cell-based, luminescence, HEK293, GRIP1 co-expression, lit1-tk-luc; Nuclear hormone receptor DAF-12 (Strongyloides stercoralis); HEK293 ssDAF-12/GRIP1 lit1-tk-luc reporter; % of 3 µM dafachronic acid response; activation, % at 6.8 µM; hit rate 1% among 370,000; AID 652126, 2013;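 active means activation above the mean over all tested compounds plus 3 SD, cut at about 0.9% in these data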;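 further: 0% = DMSO-only wells and 100% = 3 µM delta7-dafachronic acid wells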
# DAX1 inh-2 = DAX1 (NR0B1) inhibitors on StAR promoter, primary screen, cell-based, luminescence, SF-1 (NR5A1), full-length DAX-1 | HEK293T StAR-luciferase reporter, SF-1/DAX-1 repression relief | hit rate 1.1% among 370,000 | inhibition, % at 6.8 µM;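 active means inhibition above the mean over all tested compounds plus 3 SD, cut at about 3.6% in these data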;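 further: 0% = DAX-1 cells with DMSO and 100% = cells lacking DAX-1 with DMSO; higher inhibition means more luminescence from relief of DAX-1 repression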
# GAA850 FXN act = FXN promoter activators, primary screen, cell-based, luciferase luminescence, HEK293 lucGAA850; hit rate 0.56% among 360,000; HEK293 lucGAA850 FXN promoter luciferase reporter, 24 h; percent of 10 µM SAHA response; activation, % at 6 µM; AID 540364, 2011;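 active means activation above the average of all compounds screened plus 3 SD, cutoff fixed separately per campaign, cut at about 7.5% in these data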;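 further: 0% = DMSO wells and 100% = 10 µM SAHA wells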
# * marks the source's active call; other numbers are inactive results; / = no result given.
SMILES,hcDAF-12 act,hgDAF-12 ag,DAX1 inh-1,ssDAF12 agonist,DAX1 inh-2,GAA850 FXN act
Cc1nnc(N2C(=O)C(O)=C(C(=O)c3ccco3)C2c2ccc(F)cc2)s1 (stereo unspecified),-1,2,0,-1,-1,-3
COc1ccccc1N1CCN(C(=O)CCc2ccccc2)CC1,-2,0,0,0,-2,6
C[C@H]1[C@@H](NC(=O)C(c2ccccc2)c2ccccc2)CC[C@@]23CCCN2C(=O)CCC[C@@H]13,-2,0,/,-1,/,/
O=C(NCC1CC1)c1ccc(Oc2cc(Cl)cc(Cl)c2)o1,-1,-1,1,-1,0,1
COc1ccc(OC)c(/C=N/NC(=O)c2cnccn2)c1,1,1,4.4*,-1,0,0
Cc1ccccc1C(=O)Nc1cc(S(=O)(=O)N2CCCCC2)ccc1N1CCN(C)CC1,1,-2,5.0*,0,0,0
O=C(Nc1nc2cc3c(cc2s1)OCCO3)c1ccncc1,0,8,3,-1,3,3
O=C(c1ccc(N2CCOCC2)cc1)c1cccs1,6,12*,3,0,3.8*,0
c1ccc2c(c1)COc1c3ncccc3nn1-2,2,13*,1,0,2,2
S=c1[nH]nc(-c2cc(-c3ccccc3)n[nH]2)n1/N=C/c1ccccc1,-1,4,7.3*,-1,1,2
CCCC1CCC2(CCCN2CCOC(=O)Nc2ccccc2OC)CC1 (stereo unspecified),-1,0,/,-2,/,/
CSc1ccccc1OCc1cc(C(=O)NC2CCOC2)no1 (stereo unspecified),1,2,0,-1,0,4
O=C(CCC1CCN(Cc2ccccc2Cl)CC1)NC1CC1,-1,0,-1,-1,0,0
C[C@@H]1CCN(C2CC2)S(=O)(=O)c2ccc(N3CC[C@@H](O)C3)cc2O1,-2,0,/,0,-1,/
CCOc1ccc(NC(=O)C(c2ccccn2)N(C(=O)CCl)c2ccc(OC)cc2)cc1 (stereo unspecified),10*,11*,1,2.4*,0,3
COc1cc(C(=O)Nc2ccc(C)cc2)c2ccccc2n1,5.7*,0,-2,1,0,-3
CC1CN(C(=O)c2ccc(-c3ccccc3Cl)o2)CC(C)O1 (stereo unspecified),-1,3,0,-1,0,4
O=C(Nc1cccc(-c2cn3c(n2)SCC3)c1)c1ccc2ccccc2n1,4,12*,-1,0,3,4
C[C@@H]1ON(C)[C@H]2C[C@H]3c4[nH]c5ccccc5c4CCN3C[C@@H]12,3,-1,3,1.4*,0,-2
CCCCCCSc1nsc(NC(=O)CC(C)C)n1,2,4,2,0,0,3
Cc1cc2nc(-c3ccccc3)c(Cc3cccc(Cl)c3)n2c(C)c1Br,3,11*,/,0,1,/
O=C(Nc1ccccc1)Nc1ccccn1,3,5,1,-1,2,1
COc1cccc(/C=C2\CCc3ccccc3C2=O)c1,4,14*,0,0,2,5
Cc1c2ccccc2nc2c(F)c(N(C)C)c(F)c(F)c12,5.8*,2,-1,0,0,5
Cc1cccc(OCC(=O)Oc2ccc(Cl)cc2)c1,-1,1,1,-1,0,0
Fc1ccc(-c2nc3c4ccccc4ccn3c2Cc2ccccc2)cc1,2,2,1,1.6*,-1,1
